Reference: PubChem BioAssay (Tox21)
Records with an inconclusive call do not appear. Activity calls are given as the source filed them. Unless noted, the call rests on the fitted dose curve; in most records, active means well fitted curve in the direction sought with a large enough effect in the repeat runs; inconclusive means weak or mixed curves; inactive means no such curve, though single readings can be large; an effect the other way counts as inactive or inconclusive.

Assays:
[1] = A CellTox Green Cytotoxicity Assay to monitor cytotoxicity in HEK293 cells - 32 hour (AID 1224881); further: nearly all actives have a fitted effect of over 40% in size
In short: (§1)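 Dead-cell fluorescence measured kinetically: asymmetric cyanine dye, HEK293, 600 cells/well, 5 h settle, 23 nL cpd/DMSO, 37 C, reads 0–40 h every 8 h.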

[2] = A CellTox Green Cytotoxicity Assay to monitor cytotoxicity in HepG2 cells - 0 hour (AID 1224882); further: nearly all actives have a fitted effect of over 35% in size
In short: (§2)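 First, HepG2 cells (600/well) mixed with reagent were plated; second, after 5 h at 37 C they received compounds via pintool; third, fluorescence was measured at 0 h through 40 h at 8 h intervals.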

[3] = A CellTox Green Cytotoxicity Assay to monitor cytotoxicity in HEK293 cells - 8 hour (AID 1224884); further: nearly all actives have a fitted effect of over 35% in size
In short: as §1

[4] = qHTS RealTime-Glo MT Cell Viability Assay in HepG2 cells - 16 hour (AID 1224885); further: nearly all actives have a fitted effect of over 50% in size
In short: (§3)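 Viability was tracked continuously by NanoLuc luminescence from prosubstrate reduced by living HepG2 cells, at successive time points over 40 h of compound exposure. Cells with reagent were preincubated 5 h at 37 °C before compound addition.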

[5] = qHTS RealTime-Glo MT Cell Viability Assay in HEK293 cells - 24 hour (AID 1224886); further: top concentration of the series differs between compounds; nearly all actives have a fitted effect of over 50% in size
In short: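 Viability tracked continuously by luminescence as live cells reduce a prosubstrate for NanoLuc; HEK293 cells preincubated 5 h, compound-treated at 37 C, and read at 0, 8, 16, 24, 32 and 40 h.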

[6] = qHTS RealTime-Glo MT Cell Viability Assay in HEK293 cells - 8 hour (AID 1224887); further: top concentration of the series differs between compounds; nearly all actives have a fitted effect of over 50% in size
In short: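 600 HEK293 cells per well, dispensed already mixed with RealTime-Glo MT reagents. Compound dosing came 5 h later. The same wells were read for luminescence at 0, 8, 16, 24, 32 and 40 h of exposure at 37 C.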

[7] = A CellTox Green Cytotoxicity Assay to monitor cytotoxicity in HEK293 cells - 16 hour (AID 1224888); further: nearly all actives have a fitted effect of over 35% in size; further: potency means the concentration at half of the fitted maximal effect
In short: as §1

[8] = qHTS RealTime-Glo MT Cell Viability Assay in HepG2 cells - 0 hour (AID 1224889); further: nearly all actives have a fitted effect of over 50% in size; further: potency means the concentration at half of the fitted maximal effect
In short: as §3

[9] = A CellTox Green Cytotoxicity Assay to monitor cytotoxicity in HepG2 cells - 8 hour (AID 1224890); further: nearly all actives have a fitted effect of over 45% in size
In short: as §2

[10] = qHTS assay to identify small molecule antagonists of the estrogen receptor alpha (ER-alpha) signaling pathway using the BG1 cell line in the presence of 0.1 nM 17-beta-estradiol - cell viability counter screen (AID 1259241); further: nearly all actives have a fitted effect of over 40% in size
In short: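 Live-cell protease activity (CellTiter-Fluor fluorescence, 30 min) was read in the same wells after VM7Luc4E2 cells had been exposed to compounds with 0.1 nM 17beta-estradiol for 22 hr at 37C.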

[11] = qHTS assay to identify small molecule antagonists of the androgen receptor (AR) signaling pathway using the MDA cell line in the presence of 0.5 nM R1881 - cell viability counter screen (AID 1259242); further: nearly all actives have a fitted effect of over 45% in size
In short: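 qHTS format. MDA-kb2 (MMTV-luc, AR/GR responsive) + cpd + 0.5 nM R1881 final, 16 hr 37C/0% CO2 → CellTiter-Fluor 30 min → fluorescence intensity.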

[12] = target: Estrogen receptor (Homo sapiens) (UniProt P03372); assay: qHTS assay to identify small molecule antagonists of the estrogen receptor alpha (ER-alpha) signaling pathway using the BG1 cell line in the presence of 0.1 nM 17-beta-estradiol (AID 1259244); further: nearly all actives have a fitted effect of over 50% in size
Chain of Estrogen receptor (Homo sapiens) (P03372 whole entry, looked up): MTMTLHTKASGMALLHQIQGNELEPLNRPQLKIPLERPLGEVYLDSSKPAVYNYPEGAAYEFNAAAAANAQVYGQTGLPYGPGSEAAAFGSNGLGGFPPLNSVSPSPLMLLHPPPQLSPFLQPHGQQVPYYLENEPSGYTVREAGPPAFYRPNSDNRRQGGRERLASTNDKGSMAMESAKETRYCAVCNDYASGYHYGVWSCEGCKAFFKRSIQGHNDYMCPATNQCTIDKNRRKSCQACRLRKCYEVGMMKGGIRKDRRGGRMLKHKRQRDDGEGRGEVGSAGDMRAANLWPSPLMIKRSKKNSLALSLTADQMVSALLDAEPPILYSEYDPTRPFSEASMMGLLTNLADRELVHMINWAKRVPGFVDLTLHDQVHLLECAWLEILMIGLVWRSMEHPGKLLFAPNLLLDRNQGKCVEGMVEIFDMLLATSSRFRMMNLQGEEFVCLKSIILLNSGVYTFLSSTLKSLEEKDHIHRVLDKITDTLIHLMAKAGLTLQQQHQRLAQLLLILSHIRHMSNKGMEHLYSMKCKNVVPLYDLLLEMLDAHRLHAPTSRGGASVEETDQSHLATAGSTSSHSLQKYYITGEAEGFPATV
In short: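 Reporter is a stably transfected luciferase under four estrogen responsive elements in VM7Luc4E2 cells expressing native full-length ER-alpha; inhibition of 0.1 nM (final) 17beta-estradiol-driven signal over 22 h is read by luminescence.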

[13] = qHTS assay to identify small molecule HDAC inhibitors (AID 1259364);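 further: wild-type HCT-116 cells with endogenous class I/II HDAC activity; top concentration of the series differs between compounds; nearly all actives have a fitted effect of over 45% in size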
In short: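 Quantitative high-throughput format: overnight-seeded HCT-116 cells got compounds for 2 hr at 37C; HDAC-Glo I/II reagent added, 30 min RT, luminescence measured.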

[14] = qHTS assay to identify small molecule HDAC inhibitors - cell viability counter screen (AID 1259365)
In short: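 HCT-116 (wild type), 1,500 cells/well, overnight 37C/5% CO2; compound in DMSO 2hr; CellTiter-Glo 30min RT; luminescence read.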

[15] = qHTS assay to identify small molecule agonists of the sonic hedgehog signaling (Shh) pathway - cell viability counter screen (AID 1259366); further: nearly all actives have a fitted effect of over 50% in size; further: potency means the concentration at half of the fitted maximal effect
In short: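 CellTiter-Fluor fluorescence read-out, 1 hr at 37C, added after 23hr compound exposure. Cells: 3T3 Gli1-Luc, an NIH/3T3 clone with stably integrated Gli1-Luc reporter, plated 4hr before compound.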

[16] = qHTS assay to identify small molecule antagonists of the sonic hedgehog signaling (Shh) pathway - cell viability counter screen (AID 1259367); further: nearly all actives have a fitted effect of over 55% in size
In short: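 Tox21 library chemicals were tested on a Gli1-Luc NIH/3T3 clone (2,000 cells/well) stimulated by conditioned medium; viability was quantified as fluorescence from CellTiter-Fluor reagent added at 23 hr.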

[17] = qHTS assay to identify small molecule agonists of the sonic hedgehog signaling (Shh) pathway (AID 1259368; calls by dose curve;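 further: NIH/3T3-derived 3T3Gli1-Luc cells carrying a stable Gli1-driven firefly luciferase reporter; series mostly up to about 92 µM; nearly all actives have a fitted effect of over 15% in size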)
In short: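 Quantitative high-throughput format using a Gli1-driven firefly luciferase reporter line derived from NIH/3T3 cells. After a 24 hr compound treatment at 37 C and 5% CO2, luminescence reported Gli1 response element activity.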

[18] = A CellTox Green Cytotoxicity Assay to monitor cytotoxicity in HepG2 cells - 32 hour (AID 1224883); further: nearly all actives have a fitted effect of over 50% in size; further: potency means the concentration at half of the fitted maximal effect
In short: as §2

[19] = qHTS assay to identify small molecule phospholipidosis (PLD) inducers (AID 1259344; active means well fitted curve in the direction sought with a large enough effect; an effect the other way counts as inactive or inconclusive)
In short: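 Image-based: LipidTOX Red pit count/intensity per well and per cell; HepG2, 24 h compound at 37 C, PFA fixation, Hoechst counterstain.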

[20] = target: Androgen receptor (Homo sapiens) (UniProt P10275); assay: qHTS assay to identify small molecule antagonists of the androgen receptor (AR) signaling pathway using the MDA cell line in the presence of 0.5 nM R1881 (AID 1259243); further: nearly all actives have a fitted effect of over 50% in size
Chain of Androgen receptor (Homo sapiens) (P10275 whole entry, looked up): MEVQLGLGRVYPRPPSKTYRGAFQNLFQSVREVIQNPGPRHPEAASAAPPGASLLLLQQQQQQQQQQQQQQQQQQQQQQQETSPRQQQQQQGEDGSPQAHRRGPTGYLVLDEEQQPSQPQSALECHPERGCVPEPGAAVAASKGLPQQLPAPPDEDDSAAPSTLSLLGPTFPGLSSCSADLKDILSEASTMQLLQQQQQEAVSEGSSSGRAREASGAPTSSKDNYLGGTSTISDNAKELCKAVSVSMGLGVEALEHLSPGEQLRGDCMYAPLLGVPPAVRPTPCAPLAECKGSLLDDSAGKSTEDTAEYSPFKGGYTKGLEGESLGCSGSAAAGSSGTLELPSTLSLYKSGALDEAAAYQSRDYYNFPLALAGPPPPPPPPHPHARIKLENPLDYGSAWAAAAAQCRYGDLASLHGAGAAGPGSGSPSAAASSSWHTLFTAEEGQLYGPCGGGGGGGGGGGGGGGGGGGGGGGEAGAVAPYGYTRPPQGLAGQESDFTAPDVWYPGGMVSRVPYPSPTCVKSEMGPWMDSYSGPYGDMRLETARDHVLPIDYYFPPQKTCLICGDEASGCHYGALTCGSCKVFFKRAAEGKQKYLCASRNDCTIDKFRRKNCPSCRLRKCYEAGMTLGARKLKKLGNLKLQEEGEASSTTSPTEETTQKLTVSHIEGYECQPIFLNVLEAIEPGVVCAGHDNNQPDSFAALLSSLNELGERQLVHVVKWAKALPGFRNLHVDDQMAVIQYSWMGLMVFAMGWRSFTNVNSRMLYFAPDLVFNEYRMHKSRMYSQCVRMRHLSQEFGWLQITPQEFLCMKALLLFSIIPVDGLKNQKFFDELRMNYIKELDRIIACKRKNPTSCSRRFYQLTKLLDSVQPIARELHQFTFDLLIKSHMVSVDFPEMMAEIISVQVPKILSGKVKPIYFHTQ
In short: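 Antagonist mode quantitative HTS in MDA-kb2 MMTV-luciferase cells, agonist R1881 at 0.5 nM final, 16 hr exposure at 37C and 0% CO2, luminescent detection.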

Measured: Potency

CCCCCCCCN(C)C
inactive: [1] | [2] | [3] | [4] | [5] | [6] | [7] | [8] | [9] | [10] | [11] | [12] | [13] | [14] | [15] | [16] | [17]

S=C(S)NCCNC(=S)S
inactive: [1] | [2] | [3] | [4] | [5] | [6] | [7] | [8] | [9] | [10] | [11] | [13] | [14] | [15] | [16] | [17]

CC[C@@H]1C[C@H](N(Cc2cc(C(F)(F)F)cc(C(F)(F)F)c2)C(C)=O)c2cc(C(F)(F)F)ccc2N1C(=O)OC(C)C
inactive: [1] | [2] | [18] | [3] | [6] | [7] | [8] | [9] | [11] | [12] | [13] | [14] | [15] | [16] | [17]

CC(=O)[C@@]1(O)CC[C@H]2[C@@H]3C[C@H](C)C4=CC(=O)CC[C@]4(C)[C@H]3CC[C@@]21C
inactive: [1] | [2] | [18] | [3] | [7] | [9] | [10] | [11] | [12] | [13] | [14] | [15] | [16] | [17]
active: [8] 1.51 µM

O=S1(=O)N=C(O)c2ccccc21
inactive: [1] | [2] | [3] | [4] | [5] | [6] | [7] | [8] | [9] | [10] | [11] | [13] | [14] | [15] | [16] | [17]

CN(C)CC/C=C1\c2ccccc2COc2ccccc21
inactive: [1] | [2] | [3] | [4] | [5] | [6] | [7] | [8] | [9] | [10] | [11] | [19] | [13] | [14] | [16] | [17]

O=C(c1ccc(O)cc1)c1ccc(O)cc1
inactive: [1] | [2] | [3] | [4] | [5] | [6] | [7] | [8] | [9] | [10] | [11] | [12] | [14] | [15] | [17]

NCCCOCCOCCOCCCN
inactive: [1] | [2] | [3] | [4] | [5] | [6] | [7] | [8] | [9] | [10] | [11] | [12] | [13] | [14] | [16] | [17]

N#Cc1cc2ccccc2c2ccccc12
inactive: [1] | [2] | [3] | [4] | [5] | [6] | [7] | [8] | [9] | [10] | [11] | [12] | [13] | [14] | [15] | [16] | [17]

CCOc1cc(OCC)c(C(=O)CCC(=O)O)cc1OCC
inactive: [1] | [2] | [3] | [4] | [5] | [6] | [7] | [8] | [9] | [10] | [11] | [12] | [19] | [13] | [14] | [15] | [16] | [17]

CN1CCN(C2=Nc3cc(Cl)ccc3Nc3ccccc32)CC1
active: [18] 23.9 µM | [7] 4.25 µM | [15] 13.3 µM
inactive: [1] | [2] | [3] | [6] | [8] | [9] | [10] | [11] | [13] | [14] | [17]

Cn1sccc1=O
active: [15] 48.6 µM
inactive: [1] | [2] | [3] | [4] | [5] | [6] | [8] | [9] | [10] | [11] | [12] | [13] | [17]

C=C(C)C(=O)OC(C)C
inactive: [1] | [2] | [3] | [4] | [5] | [7] | [8] | [9] | [10] | [11] | [20] | [12] | [13] | [14] | [15] | [16] | [17]

CC(=O)CC(=O)c1ccccc1
inactive: [1] | [2] | [18] | [3] | [6] | [7] | [8] | [9] | [10] | [11] | [12] | [13] | [15] | [16] | [17]

CCOc1nc2cccc(C(=O)O)c2n1Cc1ccc(-c2ccccc2-c2nn[nH]n2)cc1
inactive: [1] | [2] | [3] | [4] | [5] | [6] | [7] | [8] | [9] | [20] | [12] | [19] | [13] | [14] | [15] | [16] | [17]

CCCCOC(=O)/C=C\C(=O)OCCCC
inactive: [1] | [2] | [3] | [4] | [5] | [6] | [7] | [8] | [9] | [11] | [12] | [13] | [14] | [15] | [16] | [17]

O=C1CCCCCO1
inactive: [1] | [2] | [3] | [4] | [5] | [6] | [7] | [8] | [9] | [10] | [11] | [12] | [13] | [14] | [15] | [16] | [17]
